Laboratory results from PubChem BioAssay AID687038 (Broad Institute, 2013).

Assay: endogenous miR-21 quantity in Huh7 cells – cell-based, RT-qPCR, dry powder, selectivity assay for miR-122 inhibitor project, dose response (AID 687038)
Details: Huh7 miR-21 levels, qRT-PCR, 48 h; series mostly up to 35 µM; relative miR-21 level (fold): at the top concentration;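 active means curve showing a falling signal whose half-maximal concentration is at most twice the top valid dose; inconclusive means flat curve with a moderate drop, or an unreliable fit; inactive means the rest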

Relative miR-21 level (fold), inactive:
CO[C@@H]1CN(C)C(=O)c2cc(NC(=O)c3ccc4c(c3)OCO4)ccc2OC[C@H](C)NC[C@@H]1C 1.07 fold
C[C@@H]1CN([C@H](C)CO)S(=O)(=O)c2ccc(C#Cc3ccncc3)cc2O[C@@H]1CN(C)C(=O)C1CCOCC1 0.867 fold
CO[C@@H]1CN(C)C(=O)c2cc(NC(=O)c3cccc(Oc4ccccc4)c3)ccc2OC[C@H](C)NC[C@@H]1C 1.07 fold
Cc1cccc(NC(=O)Nc2ccc3c(c2)C(=O)N(C)[C@@H]2CC[C@H](CC(=O)NCc4ccccc4Cl)O[C@H]2CO3)c1 2.03 fold
COCC(=O)N(C)C[C@H]1Oc2cc(-c3ccc(C#N)cc3)ccc2S(=O)(=O)N([C@H](C)CO)C[C@H]1C 0.916 fold
C[C@H]1CN([C@@H](C)CO)C(=O)c2cc(C#Cc3ccccc3F)cnc2O[C@H]1CN(C)C(=O)C1CCCCC1 0.507 fold
CCCC#Cc1ccc2c(c1)O[C@H](CN(C)C(=O)c1ccncc1)[C@H](C)CN([C@@H](C)CO)S2(=O)=O 0.809 fold
CCCCN(CCCC)C(=O)CN(C)S(=O)(=O)c1ccc2c(c1)n(C)c(=O)c(=O)n2C 0.957 fold
COCC(=O)N(C)C[C@H]1Oc2cc(C#Cc3cccnc3)ccc2S(=O)(=O)N([C@@H](C)CO)C[C@H]1C 1.05 fold
CN1C(=O)c2cc(NC(=O)c3cccc(F)c3)ccc2OC[C@@H]2O[C@H](CC(=O)O)CC[C@H]21 0.72 fold
CCCC#Cc1ccc2c(c1)O[C@H](CN(C)C(=O)COC)[C@H](C)CN([C@@H](C)CO)S2(=O)=O 0.974 fold
Cn1c(=O)c(=O)n(C)c2cc(S(=O)(=O)N3CCOCC3)ccc21 1.13 fold
Cc1cccc(NC(=O)Nc2ccc3c(c2)C(=O)N(C)[C@@H]2CC[C@@H](CC(=O)NCc4ccccc4Cl)O[C@H]2CO3)c1 1.3 fold
CN(C)CCN1C(=O)c2cccc3cc(N)cc(c23)C1=O 2.02 fold
CN(C)CCCOc1nn(Cc2ccccc2)c2ccccc12 2.12 fold
CCOC(=O)N1CCC(NC(=O)c2ccc3c(c2)sc2nc(-c4ccccc4)cn23)CC1 1 fold
COCC(=O)N(C)C[C@H]1Oc2cc(-c3ccccc3F)ccc2S(=O)(=O)N([C@@H](C)CO)C[C@H]1C 0.547 fold
